Consider eight molecules from PubChem BioAssay (EPA / NIEHS).

Read-out in assay [1]: Cyclin D1 (CCND1), CCND1 (gene 595)
Description: LTEA_HepaRG_CCND1: Life Technologies and Expression Analysis (LTEA) Assay for Cyclin D1 (CCND1) using HepaRG (AID 2283451).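 For AC50: differentiated human HepaRG liver cells in serum-free induction medium; TaqMan qRT-PCR transcript level normalised to ACTB GAPDH and POLR2A housekeeping genes.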 The following applies: mRNA level, 48 h; actives raise or lower the signal. In a few lines: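 Expression of CCND1 was quantified by qRT-PCR on Fluidigm arrays using ACTB, GAPDH and POLR2A as reference genes. HepaRG cultures, plated 48 h beforehand, were dosed for 48 h at up to 100 uM (half-log, 8 points) in 0.5% DMSO.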

Read-out in assay [2]: catalase (CAT), CAT (gene 847)
Description: LTEA_HepaRG_CAT: Life Technologies and Expression Analysis (LTEA) Assay for catalase (CAT) using HepaRG (AID 2283452). The conditions noted are these: mRNA level, 48 h; actives raise or lower the signal. In a few lines: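 Expression of CAT was quantified by TaqMan qRT-PCR with ACTB/GAPDH/POLR2A normalization after 48 h chemical exposure of HepaRG. Eight-point half-log series, top 100 uM, in 0.5% DMSO; gain or loss fitted against vehicle.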

Read-out in assay [3]: flavin-containing dimethylaniline monooxygenases 3 (FMO3), FMO3 (gene 2328)
Briefly: LTEA_HepaRG_FMO3: Life Technologies and Expression Analysis (LTEA) Assay for flavin-containing dimethylaniline monooxygenases 3 (FMO3) using HepaRG (AID 2283453).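 For AC50: differentiated human HepaRG liver cells in serum-free induction medium.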 The following applies: mRNA level, 48 h; actives raise or lower the signal. In a few lines:
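FMO3 transcript quantified by TaqMan qRT-PCR against three housekeeping genes after 48 h chemical exposure of HepaRG cells. Eight-point half-log series, top 100 uM, 0.5% DMSO vehicle; phenobarbital 1mM induction control; up- or down-regulation fitted.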

Read-out in assay [4]: Cytochrome P450 (CYP1A1), CYP1A1 (gene 1543)
Description: LTEA_HepaRG_CYP1A1: Life Technologies and Expression Analysis (LTEA) Assay for Cytochrome P450 (CYP1A1) using HepaRG (AID 2283454). The conditions noted are these: mRNA level, 48 h; actives raise or lower the signal. In outline: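 CYP1A1 transcript levels measured by Fluidigm qRT-PCR against three housekeeping genes, 48 h after chemical dosing of human HepaRG cells (highest concentration 100 uM, half-log steps, 0.5% DMSO vehicle). Gain or loss of signal fitted relative to DMSO.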

Read-out in assay [5]: CFLAR gene, CFLAR (gene 8837)
Briefly: LTEA_HepaRG_CFLAR: Life Technologies and Expression Analysis (LTEA) Assay for CFLAR gene using HepaRG (AID 2283455). The conditions noted are these: mRNA level, 48 h; actives raise or lower the signal. In a few lines:
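Transcript level by qRT-PCR (normalized to ACTB, GAPDH and POLR2A) after 48 h chemical exposure of HepaRG cells, top concentration 100 uM with half-log steps, 0.5% DMSO vehicle, duplicates; fitted bidirectionally against DMSO baseline.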

Read-out in assay [6]: Forkhead box O1 (FOXO1), FOXO1 (gene 2308)
Description: LTEA_HepaRG_FOXO1: Life Technologies and Expression Analysis (LTEA) Assay for Forkhead box O1 (FOXO1) using HepaRG (AID 2283456). The following applies: mRNA level, 48 h; actives raise or lower the signal. In outline: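 FOXO1 transcript quantified by qRT-PCR after 48 h chemical exposure (top 100 uM, half-log steps, 0.5% DMSO) of HepaRG cells, housekeeping-normalized (ACTB/GAPDH/POLR2A). Changes fitted in both directions relative to vehicle.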

Assay [7] can be described thus: CEETOX_H295R_TESTO: CeeTox H295R High-throughput Steroidogenesis Assay for Testosterone (TESTO) (AID 2283457). The following applies: actives raise or lower the signal. The protocol: CEETOX_H295R is a cell-based, multiplexed-readout assay that uses H295R, a human adrenal gland cell line, with measurements taken at 48 hours after chemical dosing in a 96-well plate.CEETOX_H295R_TESTO is one of 23 assay component(s) measured or calculated from the CEETOX_H295R assay. It is designed to make measurements of hormone induction, a form of inducible reporter, as detected with […] by HPLC-MS-MS technology.Data from the assay component CEETOX_H295R_TESTO was analyzed into 1 assay endpoint. This assay endpoint, CEETOX_H295R_TESTO, was analyzed with bidirectional fitting relative to DMSO as the negative control and baseline of activity. Using a type of inducible reporter, gain or loss-of-signal activity using HPLC-MS-MS was used to understand synthesis of Testosterone in H295R cell line at 48hr of chemical exposure. To generalize the intended target to other relatable targets, this assay endpoint is annotated to the steroid hormone intended target family, where the subfamily is androgens.
Cell culture and media preparation procedures were conducted in accordance with OECD Test No. 456 guidelines, with minor modifications. H295R cells (ATCC CRL-2128) were expanded for 5 passages and frozen in batches in liquid nitrogen. Prior to the steroidogenesis assay, H295R cells were thawed and passed at least 4 times. The maximum passage was 10. Cells were maintained in a 1:1 mixture of DMEM/F12 supplemented with 5ml/L ITS+ Premix (BD Bioscience) and 12.5 ml/L Nu-Serum (BD Bioscience). After seeding cells into 96-well plates at 50-60% confluency, cells were allowed to adhere overnight. […] Test chemicals were incubated for 48 hours, then the medium was removed and split into 2 vials containing approximately 75uL each, and stored at -80 C prior to hormone analysis. For steroid quantification, media samples were shipped to OpAns, LLC (Durham, NC) on dry ice, and samples were thawed to room temperature prior to liquid-liquid extraction. Steroid hormones were extracted from media samples using methyl tertbutyl ether (MTBE). An extra derivatization with dansyl chloride was included for estrogen (estrone and estradiol) detection only. Steroid hormones were separated by HPLC, eluted using a reverse phase C18 gradient with electrospray positive ionization, followed by quantification by tandem mass spectrometry (MS/MS). Data were acquired on a MassHunter Workstation Acquisition version B03.01 (Agilent Technologies, Inc.) and processed using MassHunter Quantitative Analysis for QQQ. Accuracy was determined for each hormone analyte from 3 standards to determine upper and lower limits of quantification (ULOQ and LLOQ, respectively) using a 7-point standard curve. Precision and accuracy of the extraction and quantification methods were calculated as the percent relative standard deviation (%RSD) of the spiked standards and percent spiked standard recovered, respectively. […] Test medium was removed following chemical exposure, and cell viability was evaluated in the same wells by MTT. MTT procedures were as follows: after removal of test medium, 500 uL of 0.5 mg/ml of 3-[4,5-dimethylthiazol-2-y]2,5-diphenyltetrazoliumbromide solution was added to the cells. Following a 4-hour incubation at 37 C and 5% CO2 to allow formazan-crystal formation, the MTT solution was removed and blue formazan salt crystals were solubilized using 500uL anhydrous isopropanol with shaking for 20 minutes. Absorbance was read at 570 and 650nm using a Packard Fusion microplate reader. Background correction of absorbance units was used to determine percent change relative to controls. […] When a test chemical reduced cell viability to 20% - 70%, the test chemical was diluted 10-fold and re-evaluated, but if cell viability was <20%, then the test chemical was diluted 100-fold and re-evaluated. Test chemical dilutions were made until cell viability was >/=70%. MTT assays were also conducted for duplicates of all concentrations of chemicals tested in concentration-response studies. […]

Read-out in assay [8]: growth arrest and DNA damage 45 (GADD45A), GADD45A (gene 1647)
Description: LTEA_HepaRG_GADD45A: Life Technologies and Expression Analysis (LTEA) Assay for growth arrest and DNA damage 45 (GADD45A) using HepaRG (AID 2283458). The conditions noted are these: mRNA level, 48 h; actives raise or lower the signal. In outline:
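Transcript induction or loss, quantified by TaqMan qRT-PCR against three housekeeping genes, is the read-out. HepaRG cells received chemicals for 48 h across eight half-log concentrations from 100 uM in 0.5% DMSO; gain and loss fitted relative to DMSO.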

Read-out in assay [9]: Forkhead box O3 (FOXO3), FOXO3 (gene 2309)
Description: LTEA_HepaRG_FOXO3: Life Technologies and Expression Analysis (LTEA) Assay for Forkhead box O3 (FOXO3) using HepaRG (AID 2283459). The conditions noted are these: mRNA level, 48 h; actives raise or lower the signal. In a few lines:
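FOXO3 transcript measured by qRT-PCR (normalized to ACTB, GAPDH, POLR2A) after 48 h exposure of HepaRG cells in serum-free induction medium. Duplicates, eight half-log concentrations up to 100 uM, 0.5% DMSO; gain or loss fitted against DMSO.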

Read-out in assay [10]: ABC Transporter (ABCB1), ABCB1 (gene 5243)
Description: LTEA_HepaRG_ABCB1: Life Technologies and Expression Analysis (LTEA) Assay for ABC Transporter (ABCB1) using HepaRG (AID 2283460). The conditions noted are these: mRNA level, 48 h; actives raise or lower the signal. In a few lines: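 ABCB1 transcript level measured by TaqMan qRT-PCR against three housekeeping genes after 48 h chemical exposure of differentiated HepaRG cells. Top concentration 100 uM, half-log steps, eight points, 0.5% DMSO vehicle; bidirectional fit relative to DMSO.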

Several values for one entry are separate records, joined by “and”; a condition that tells them apart may be missing. Equal entries are not always repeated. The source holds several records for some structures; these can differ, active in one and inactive in another. Activity calls are given as the source filed them. Rule for the calls: active = hit-call score of the fitted dose curve at least 0.9, where 1 is the maximum; inactive = score below 0.9.

With `CC(C)Oc1cc(-n2nc(C(C)(C)C)oc2=O)c(Cl)cc1Cl`, the molecule was called inactive in assay [1], in assay [5], in assay [6], in assay [7], in assay [8] and in assay [9]. The half-maximal activity concentration (AC50) in assay [2] was 50 µM (active); in assay [3], 61.5 µM (active); in [4], 13.2 µM (active); in [10], 1.25 µM (active).

With `Cc1ccc(-c2c(Cl)nc(C#N)n2S(=O)(=O)N(C)C)cc1`, the result in assay [1] and in assay [10] was inactive. Further, the AC50 in assay [2] is 7.28 µM (active); in assay [3], 19.5 µM (active); in assay [4], 3.53 µM (active); in [5], 7.21 µM (active); in assay [6], 50 µM (active); in assay [8], 22.5 µM (active). Moreover, the AC50 in assay [9] is 3.64 µM (active).

For `CCCCC(CC)COC(=O)c1ccccc1C(=O)OCC(CC)CCCC` (stereo not drawn), the outcome in [1], in assay [2], in assay [3], in assay [5], in [6] and in [8] was inactive. Also, the molecule was called inactive in assay [9] and in [10]. For the same molecule, the concentration at half-maximal activity (AC50) in assay [4] was 34.4 µM (active).

In the case of `CC1COC(Cn2cncn2)(c2ccc(Oc3ccc(Cl)cc3)cc2Cl)O1` (stereo not drawn), the AC50 in assay [1] is 83.9 µM (active); in assay [2] it was 17.4 µM (active); in assay [3], 22.2 µM (active); in assay [4] it was 12.2 µM (active); in [6], 30 µM (active); in [8], 12 µM (active). The half-maximal activity concentration (AC50) in assay [9] was 79.2 µM (active); in [10], 81.4 µM (active). The result in [5] was inactive.

`CCOC(=O)C(Cl)Cc1cc(-n2nc(C)n(C(F)F)c2=O)c(F)cc1Cl` (stereo not drawn): the molecule was classed as inactive in [1], in [2], in assay [3], in [5], in [6] and in [8]. In assay [9], the call was inactive. For the same molecule, the AC50 in assay [4] was 61.9 µM (active); in [10] it was 50 µM (active).

`C=CCC1=C(C)[C@@H](OC(=O)[C@@H]2[C@@H](C=C(C)C)C2(C)C)CC1=O`: the outcome in [1], in assay [2], in [3], in [5], in assay [6] and in [8] was inactive. Besides, in assay [9], the outcome was inactive. For the same molecule, the AC50 in assay [4] was 63 µM (active); in assay [10], 0.086 µM (active).

For the molecule `CCCN(CCC)c1c([N+](=O)[O-])cc(S(N)(=O)=O)cc1[N+](=O)[O-]`, the concentration at half-maximal activity (AC50) was 91.3 µM (active) and 79.8 µM (active) in assay [1]; 93.6 µM (active) and 50 µM (active) and 77.6 µM (active) in assay [2]; 95.4 µM (active) and 77.8 µM (active) and 76.4 µM (active) in assay [3]; 11.5 µM (active) and 50 µM (active) and 35.1 µM (active) in [4]; 75.8 µM (active) and 76.8 µM (active) in assay [5]; 90.2 µM (active) in assay [6]. The AC50 is 85.9 µM (active) in assay [8]; 93.9 µM (active) and 76.9 µM (active) in [9]; 89.8 µM (active) and 84.8 µM (active) and 82.3 µM (active) in assay [10]. In addition, the outcome in assay [1], in [5], in assay [6], in [8] and in assay [9] was inactive.

With `CN(C)C(=S)SSC(=S)N(C)C`, the outcome in assay [1], in assay [2], in assay [3], in [4], in assay [5] and in assay [6] was inactive. Moreover, the molecule was classed as inactive in assay [8], in assay [9] and in assay [10].

The AC50 is the concentration giving half of the maximal activity seen.
